We go through 7 sequences from the supplement of paper PMC6555819.

Common to all, as to experiment: PBM binding z-score (relative to random genomic background probes); higher = stronger binding; sequences stand for … in GC…GCGATTGACAGCGTAGAATGAAGG
Assay [1] concerns RARb homodimer (NR concentration 270 nM). The method in brief:
(§1)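 Binding z-scores take random background probes as their reference. They come from custom Agilent 4×180K protein-binding microarrays incubated 1 h with ligand-free nuclear receptor dimers, with antibodies against each partner (one per run) detecting binding. Scanned fluorescence was regression-normalized.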

Assay [2] relates to RARg:RXRa (NR concentration 270 nM, RXRa partner concentration 90 nM). The method in brief: as §1
Assay [3] deals with RARg homodimer (NR concentration 270 nM). The method in brief:
as §1

For assay [4], the system named is RXRa DBDmut IVT, anti-RXR (DBD mutation: RXRa K156A/R161A, NR concentration 90 nM). An outline of the steps:
as §1

Assay [5] relates to RXRa homodimer (NR concentration 180 nM). The method in brief:
as §1

Assay [6] relates to THRa:RXRa (NR concentration 90 nM, RXRa partner concentration 90 nM). An outline of the steps:
as §1

For assay [7], the system named is THRa homodimer (NR concentration 90 nM). An outline of the steps: as §1
Assay [8] concerns VDR homodimer (NR concentration 270 nM). An outline of the steps: as §1

With CCAGACAGGTGGGAAGGTAACTCAGCCTCGATTA, the PBM binding z-score in assay [1] is 0.465; in assay [2], -0.192; in assay [3], -0.24; in assay [4], -0.499; in assay [5], -0.186; in assay [6], -0.392. The figures for the PBM binding z-score in assay [7] and in assay [8] were 0.393 and -0.38, respectively.
TGAATGAGGTTATAAGATCAGGGACCGTTGCAAA: the PBM binding z-score in assay [1] was determined as 0.518; in assay [2], 1.43; in assay [3], 0.648; in assay [4] it was 0.574; in assay [5] it was 1.83; in assay [6], 1.75. Further, the PBM binding z-score was 0.103 in assay [7] and 0.401 in assay [8].
GTTTGTAGATCAAGGTTAAGAAAGACTAAGCTAA: the PBM binding z-score in assay [1] was found to be 0.79; in assay [2], 0.774; in assay [3] it was 0.839; in assay [4], 0.638; in assay [5], 0.913; in assay [6], 1.44. For the same sequence, the PBM binding z-score in assay [7] is 0.453; in assay [8], 0.645.
Take CCTTAAGGGTCACTCCAGGTTATAGCATCGGAGT: the PBM binding z-score in assay [1] was 4.32; in assay [2] it was 5.98; in assay [3] it was 6.35; in assay [4] it was 3.27; in assay [5], 6.02; in assay [6], 5.09. Further, the figures for the PBM binding z-score in assay [7] and in assay [8] were 0.592 and 2.55, respectively.
For the sequence ATCTCTAGGTAACAAGTTCAGTGGAAGAGAGGAC, the PBM binding z-score in assay [1] was determined as 1.89; in assay [2] it was 1.22; in assay [3] it was 1.25; in assay [4] it was 1.13; in assay [5] it was 0.888; in assay [6], 1.56. In addition, the PBM binding z-score in assay [7] was found to be 1.13; in assay [8], 2.02.
On to GCGACTGGGGCAATGCAGGTTACCATAAGGTTGG, for which the PBM binding z-score in assay [1] was 1.14; in assay [2] it was 0.631; in assay [3], 0.677; in assay [4] it was -0.584; in assay [5], 0.553; in assay [6], 2.56. Moreover, the values for the PBM binding z-score in assay [7] and in assay [8] were -0.0652 and -0.0846, respectively.
Turning to ACTATTAGTTGAGACGAGGGCGACCGATAGGTTG, the PBM binding z-score in assay [1] turned out to be 0.339; in assay [2], 0.187; in assay [3] it was 0.419; in assay [4], 0.572; in assay [5], 0.161; in assay [6] it was 1.23. The PBM binding z-score in assay [7] was -0.4; in assay [8], 0.337.
